Data taken from PubChem BioAssay (NCI).
About 83,000 compounds went through this panel and 20% of them were active in at least one assay; those are over-represented in the sample as a whole.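 The test compound was applied at a single concentration to cells in 96-well plates for 48 hours, and percent growth was recorded.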 Activity calls are given as the source filed them.

What follows are molecules tested on MCF7 breast (assay: NCI-60 one-dose screen, 48 h (100 = growth as untreated, 0 = no growth, -100 = all killed)). Conditions: 10 µM unless noted.
Experimental: Growth inhibition of the MCF7 human tumor cell line is measured as a screen for anti-cancer activity. Cells are grown in 96 well plates and exposed to the test compound for 48 hours. Compounds are tested at a single concentration, which is 10^-5 M for most compounds. The reported endpoint is percent growth (GI% or GIPRCNT), where numbers from 0 - 100% represent growth inhibition, and numbers from -100% - 0 represent cell death. For example, a value of 40 represents 60% growth inhibition. A value of 0 means no net growth occurred over the course of the experiment. A value of -40 indicates 40% of cells at the beginning of the experiment died by the end of the experiment. A value of -100 means all cells are dead at the end of the experiment.
NCI-60 Human Tumor Cell Lines Screen was performed using the standard one-dose NCI protocol, which is described in more detail at https://dtp.cancer.gov/discovery_development/nci-60/default.htm.
Compounds with GIPRCNT values below 10 were considered active. Activity score was based on GIPRCNT using the following formula: […]
Score is 0 for GIPRCNT values of 100 or above, 50 for GIPRCNT values of 0, and 100 for GIPRCNT values of -100.
In the case of `CCN1CCN(/C(=N\c2sc(-c3ccccc3)nc2-c2ccccc2)c2ccccc2)CC1`, the growth is reported as 67.3% (inactive).
`COc1cc(/C=C/C(=O)c2ccc(F)cc2)ccc1Oc1nc(NCCO)nc(N2CCOCC2)n1` was tested, and the growth was 10.2% (inactive).
With `Cn1ccnc1C(=O)/C=C/c1ccc(NC(=O)Nc2ccc(F)cc2)cc1` the growth was 10.3% (inactive).
For `Clc1ccc2oc3c(NCCCN4CCOCC4)c4ccccc4nc3c2c1`, the growth was 7.12% (active).
With `CCOC(=O)c1c(Nc2ccccc2)nn2c(N)c(C#N)c(-c3ccc(F)cc3)nc12` the growth was 67.6% (inactive).
For `CN(C)CCCNc1c2ccc(Cl)cc2nc2c1oc1ccccc12`, the growth was -21.7% (active).
With `Cc1cccc2sc(/N=C(\N)C(Cl)(Cl)Cl)nc12` the growth was 85% (inactive).
`CC(=O)c1ccc(Nc2nc(SC(C)C)nc(-c3ccccc3)c2C#N)cc1` was tested, and the growth was 90.6% (inactive).
For `O=C(CN1CCOCC1)NNc1ncnc2ccccc12`, the growth was 64.6% (inactive).
With `Cc1cc(=O)oc2cc(OCCCOc3ccc(/C=C/C(=O)Nc4ccc(Cl)cc4)cc3)ccc12` the growth was 35.1% (inactive).
`CCOc1ccc([C@H]2C(C(=O)c3ccc(Cl)cc3)C3(N[C@@H]2c2ccccc2)C(=O)Nc2ccc(Br)cc23)cc1` (stereo not given in full) was tested, and the growth was 9.08% (active).
With `Cn1c(SCC(=O)Nc2ccc(-c3nc4ccc([N+](=O)[O-])cc4[nH]3)cc2)nc2ccccc2c1=O` the growth was 45.3% (inactive).
In the case of `COc1ccc(C(=O)/C=C/c2ccc(OCc3ccc(Cl)cc3)c(OC)c2)cc1OC`, the growth is reported as 20.4% (inactive).
For `COc1cc2nc(-c3ccc(Cl)cc3)cc(OCCCNCC3CCCO3)c2cc1OC` (stereo not given), the growth was 36% (inactive).
`C=CCn1c(SCC(=O)c2ccccc2)nnc1-c1c[nH]c2ccccc12` was tested, and the growth was 97.2% (inactive).
With `c1ccc2c(NCCCN3CCOCC3)c3oc4ccccc4c3nc2c1` the growth was 0.0447% (active).
With `COc1ccc(/C=N/NC(=O)c2[nH]c3ccc(Br)cc3c2-c2ccccc2)o1` the growth was 9.83% (active).
`C=CCSc1ccc2c(c1)C(N1CCNCC1)=Nc1ccccc1O2` was tested, and the growth was 59.2% [8.25 µM] (inactive).
With `Nc1nc(N)c2c(n1)NC(c1ccc(C(F)(F)F)cc1)CC(c1ccc(Nc3nc(NCCO)nc(Nc4ccc(Cl)cc4)n3)cc1)=N2` (stereo not given) the growth was -52.5% (active).
In the case of `COC(=O)c1ccc(NC(=S)N2CCc3ccc([N+](=O)[O-])cc3C2)cc1O`, the growth is reported as 92.7% (inactive).
With `CC(C)(O)c1cncc(-c2ccc3ncnc(N4CCc5cc(F)c(Cl)cc54)c3c2)c1` the growth was 10.8% (inactive).
With `NS(=O)(=O)c1ccc(Nc2nc(SCC(=O)c3ccc(Cl)cc3)nc3ccccc23)cc1` the growth was 83% (inactive).
With `Cn1ccnc1C(=O)/C=C/c1ccc(NC(=O)Nc2ccc(Cl)cc2)cc1` the growth was 38.1% (inactive).
For `CCCC(=O)NC(c1cccc(N(C)C)c1)c1cc(C)c2cccnc2c1O` (stereo not given), the growth was 35.3% (inactive).
In the case of `Cc1sc2nc(NCc3ccccc3Cl)[nH]c(=O)c2c1C`, the growth is reported as 80.6% (inactive).
In the case of `CC(C)(C)Nc1nc2c(OCCc3ccccc3)cccn2c1-c1cccc(F)c1`, the growth is reported as -13.4% (active).
`O=c1[nH]c2ccc(Cl)cc2cc1CSc1ccccc1Nc1nccc(-c2ccc(Cl)cc2)n1` was tested, and the growth was 70.3% (inactive).
With `CO/N=C1\CCc2c(sc(NC(=O)c3cccc(C(F)(F)F)c3)c2C(N)=O)C1` the growth was 45.9% (inactive).
With `O=C1Nc2cc(Cl)ccc2/C1=C\c1ccc(OCc2ccc([N+](=O)[O-])cc2)cc1` the growth was 61.3% (inactive).
`CC(C)(C)Nc1nc2c(OCCc3ccccc3)cccn2c1-c1ccc(O)cc1` was tested, and the growth was 45.4% (inactive).
For `CNC(=O)c1cc(-c2ccc(NC(=O)Nc3ccc(N4CCN(C)CC4)c(C(F)(F)F)c3)cc2)nc2cccnc12`, the growth was -100% (active).
For `O=C(c1ccc(O)cc1)C1[C@H](c2ccc(Cl)cc2)[C@@H](c2ccccc2)NC12C(=O)Nc1ccc(Cl)cc12` (stereo not given in full), the growth was 9.87% (active).
For `N[C@@H](Cc1cn(-c2c3ccccc3nc3ccccc23)nn1)C(=O)O`, the growth was 73.9% (inactive).
With `CN1CCN(Cc2ccc(NC(=O)c3cncc(C#Cc4cnc5[nH]ncc5c4)c3)cc2C(F)(F)F)CC1` the growth was 52.6% (inactive).
With `COc1ccccc1/C=C/C=N/NC1=NC2C(S1)N(C)C(=O)N2C` (stereo not given) the growth was 19.9% (inactive).
With `Cn1c(SCC(=O)c2cccs2)nc2ccccc2c1=O` the growth was 62.4% (inactive).
With `COc1ccc(/C=N/Nc2ccnc3cc(Cl)ccc23)cc1Cl` the growth was -12.2% (active).
With `C=C1CC[C@H]2[C@@](C)(CCC3OC(c4ccc(OCc5cn(C6CC(OC(C)=O)C(OC(C)=O)C(COC(C)=O)O6)nn5)cc4)OC[C@]32C)[C@@H]1/C=C/C1=CCOC1=O` (stereo not given in full) the growth was 44.4% (inactive).
For `CCCC(=O)NC(c1cccnc1)c1cc(C)c2cccnc2c1O` (stereo not given), the growth was 10.6% (inactive).
With `O=C1C2=C(C(=O)c3c(O)cccc31)C(c1ccco1)c1sc(=O)[nH]c1S2` (stereo not given) the growth was -14.2% (active).
